# In PubChem BioAssay AID1508622 (National Center for Advancing Translational Sciences (NCATS), 2021):
# Calls of active or inactive are those of the source. Calls follow the shape of the dose curve; as a rule, active = well fitted activation curve with a large enough effect; inconclusive = small, poorly fitted or top-dose-only effect; inactive = no such curve, though single readings can be large or run the other way.
# Assay: Confirmatory qHTS for Identification of Small Molecule Activators of Huntingtin-Antisense Promoter Activity
# Settings: HEK293 HTT-AS promoter firefly luciferase reporter, 24 h; series mostly up to 57.5 µM; activity change, positive = activation: at the top concentration
# In short: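 Activity normalized between vehicle control (0%) and zero RLU (-100%) from firefly luminescence (Dual-Glo). Compounds, up to 57.5 uM final, incubated 24 h at 37C on HEK293 reporter cells plated 24 h earlier.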
# Potency is read from the fitted curve at half-maximal effect.
SMILES,"activity change, positive = activation",Potency
CCC(=O)N1CCCc2cc(S(=O)(=O)N3CCC(C(=O)Nc4ccc(F)c(F)c4)CC3)ccc21,-38.3% (inactive),
O=C(Nc1cccc(C(=O)N2CCN(c3ccc(Cl)cc3)CC2)c1)c1nsc2ccccc12,,0.151 µM (active)
COc1cccc(N2CCN(C(=O)c3cccc(-n4c(C)nc5cccnc54)c3)CC2)c1,-84.3% (inactive),
CCCC(O)c1nc2ccccc2n1CCCCOc1ccc(OC)cc1 (centres undefined),-43.5% (inactive),
COc1ccc(-c2noc(N3CCC(C(=O)N4CCN(c5cccc(OC)c5)CC4)CC3)n2)cc1,-80.5% (inactive),
COc1cccc(-c2cn3c(n2)sc2cc(C(=O)NCc4cccs4)ccc23)c1,,8.49 µM (active)
CCOc1ccc(NC(=O)CN(c2ccc(Cl)cc2C)S(=O)(=O)c2ccccc2)cc1,-35.9% (inactive),
Cc1cccc(OCC(=O)Nc2ccc3c(c2)N(C)C(=O)c2ccccc2S3)c1,-27.1% (inactive),
COC(=O)C1=C(C)NC(C)=C(C(=O)OCC(C)=O)C1c1ccccc1[N+](=O)[O-] (centres undefined),43.9% (inactive),
CCN1c2ccccc2-c2nc(SCC(=O)Nc3cc(F)ccc3F)ncc2S1(=O)=O,-31.3% (inactive),
Cc1ccc(C(=O)N2CCc3cc(CNC(=O)CSc4ccccc4)ccc32)cc1,-10.4% (inactive),
CC(C)c1ccc(Nc2c(-c3ccccn3)nc3ccccn23)cc1,-93.2% (inactive),
Cc1ccc(C(Nc2ccccn2)c2ccc3cccnc3c2O)cc1 (centres undefined),-28% (inactive),
Cc1nc2nncn2c(NCc2ccc(Cl)cc2)c1C,-93.3% (inactive),
CCOC(=O)c1cc2c(=O)n3ccccc3nc2n(CC2CCCO2)c1=NC(=O)c1cc(C)cc(C)c1 (centres undefined),-45.7% (inactive),
COc1ccc(-n2c(=O)[nH]c3cc(C(=O)NCCc4ccc(Cl)cc4)ccc3c2=O)cc1OC,-46.8% (inactive),
COc1ccc(C2C=C(c3ccc(Br)cc3)Nc3nnnn32)c(OC)c1 (centres undefined),3.76% (inactive),
Cn1cnc(S(=O)(=O)N2CCC(C(=O)Nc3ccc(OC(F)(F)F)cc3)CC2)c1,-95% (inactive),
CCCC(=O)Nc1nnc(SCc2cc(=O)c3ccc(C)cc3[nH]2)s1,-93.8% (inactive),
COc1ccc(N2CCN(CCCNC(=O)c3c(C)nn(-c4ccc(F)cc4)c3-n3cccc3)CC2)cc1,-48.9% (inactive),

SMILES,"activity change, positive = activation",Potency
O=C(NCCc1csc(-c2ccc(F)cc2)n1)c1cccc(F)c1,-40% (inactive),
O=C(O)c1ccc2c(c1)N(Cc1ccc(F)cc1)C(=O)c1ccccc1S2=O (centres undefined),-12.5% (inactive),
Cc1nc(C)c(-c2ccc(SCC(=O)Nc3ccc(F)c(F)c3)nn2)s1,-50.1% (inactive),
COC(=O)c1c(C)oc2ccc(N(C(=O)c3ccncc3)S(=O)(=O)c3cc(C)c(C)cc3C)cc12,-93.4% (inactive),
Cn1cc(CNCC2CCN(c3ncc(C(=O)NO)cn3)CC2)c2ccccc21,-1.6% (inactive),
COc1ccc2sc(N(Cc3cccnc3)C(=O)c3cccs3)nc2c1,-46.8% (inactive),
COc1ccc(C(=O)NCC(c2cccnc2)N2CCc3ccccc32)cc1 (centres undefined),-45.2% (inactive),
CN(C)Cc1ccc(-c2nc3cccc4c3n2CCNC4=O)cc1,,30.1 µM (active)
CCOc1ccccc1NS(=O)(=O)c1ccc2c(c1)CC(C)N2C(=O)C1CC1 (centres undefined),-55.1% (inactive),
Cc1cc(Cl)ccc1OCC(=O)N1CCC(c2nc3ccccc3s2)CC1,-58.1% (inactive),
CCC(C(=O)NCCc1cc(OC)ccc1OC)n1nc(C)c2c(C)n(-c3ccccc3)nc2c1=O (centres undefined),-49.5% (inactive),
COc1cccc(CNC(=O)Cn2c(=O)oc3cc(S(=O)(=O)N4CCC(C)CC4)ccc32)c1,-21.7% (inactive),
COc1ccc(C(=O)Nc2ccc(-c3cc4ccccc4oc3=O)c(C)c2)cc1Br,-18.9% (inactive),
CCOc1ccc(-n2ccnc2SCC(=O)Nc2ccc3c(c2)OCO3)cc1,-57.7% (inactive),
Cc1ccc(C2=CC(c3ccc(Cl)cc3)n3nc(-c4ccc(C)cc4)nc3N2)cc1 (centres undefined),-3.5% (inactive),
CC(C)C(=O)N1c2ncnn2C2(CCCCC2)[C@@H]2CCCC[C@@H]21,-18.3% (inactive),
CCc1ccc2c(c1)-c1ccccc1S(=O)(=O)N2CC(=O)N1CCC(C)CC1,,12 µM (active)
COc1ccc(NS(=O)(=O)c2ccc3c(c2)CCCN3C(=O)C2CCC2)cc1OC,-84.1% (inactive),
CCOc1ccc(C(NC(=O)c2cc(OC)c(OC)c(OC)c2)c2cc(Cl)c3cccnc3c2O)cc1 (centres undefined),-41.4% (inactive),
